Only a selection was taken, and hits are over-represented in it overall.
ST2 IL33 inh = IL1RL1 inhibition; AlphaLISA ST2-Fc/biotin-IL-33 interaction, 1 h; inhibition, % for hits at 17 µM; actives 2.3% (n = 78,000); AID 1259354; in the data active means inhibition above about 30%
Target sequence (Q01638 whole entry, looked up): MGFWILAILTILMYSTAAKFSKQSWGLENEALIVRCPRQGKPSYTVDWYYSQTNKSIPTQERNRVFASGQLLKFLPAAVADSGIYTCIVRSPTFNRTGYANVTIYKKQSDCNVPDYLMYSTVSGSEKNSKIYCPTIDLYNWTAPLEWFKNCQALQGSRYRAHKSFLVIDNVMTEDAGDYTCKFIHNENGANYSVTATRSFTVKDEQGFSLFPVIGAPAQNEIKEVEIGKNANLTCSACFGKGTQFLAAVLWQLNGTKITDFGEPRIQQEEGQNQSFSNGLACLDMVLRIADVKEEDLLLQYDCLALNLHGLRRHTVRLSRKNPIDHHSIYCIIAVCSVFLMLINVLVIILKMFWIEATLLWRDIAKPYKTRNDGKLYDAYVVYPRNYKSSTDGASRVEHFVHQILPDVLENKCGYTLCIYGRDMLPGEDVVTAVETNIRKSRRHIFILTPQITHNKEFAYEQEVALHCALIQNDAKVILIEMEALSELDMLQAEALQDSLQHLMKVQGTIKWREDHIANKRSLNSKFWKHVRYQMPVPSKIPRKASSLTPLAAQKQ
The depositor's hits bear a star; i = inactive.

SMILES | ST2 IL33 inh
COc1ccc(NC(=O)C2CC(Cl)=CCC2C(=O)O)cc1 (centres undefined) | i
CC(=O)N1N=C(c2ccc(F)cc2)Cn2c1nc1c2c(=O)n(C)c(=O)n1C | 55.0%*
Oc1oc(-c2ccc(Cl)cc2)nc1C=Nc1cc(Cl)ccc1Cl | i
Nc1nonc1-c1noc(COc2ccc(F)cc2)n1 | i
CCOC(=O)N1CCC(N2CCC3(CC2)C(=O)N(CCN(C)C)C(=O)N3CC)CC1 | i
COc1ccc(N/C=C(\C#N)c2nc(-c3cc4cc([N+](=O)[O-])ccc4oc3=O)cs2)c(OC)c1 | i
COc1ccc(NC(=O)c2oc3ccccc3c2NC(=O)COc2ccccc2F)c(OC)c1 | i
COc1ccc(NS(=O)(=O)c2ccc3c(c2)CCC(=O)N3)cc1Cl | i
COc1cc(/C=C2\SC(=Nc3cccc(C(=O)O)c3)N(C)C2=O)cc(Cl)c1O | i
O=C(Cc1c(C(=O)O)[nH]c2ccccc12)Nc1ccc(F)cc1F | i
C#CCOC1(c2ccc(Cl)cc2)OC(=O)c2ccccc21 (centres undefined) | i
COC(=O)c1c(C)oc2ccc(OC(=O)c3ccc(C)cc3)cc12 | i
NC(=O)Cn1c(=O)n(CCCC(=O)NCc2ccco2)c(=O)c2sccc21 | i
Cc1ccc(NS(=O)(=O)c2ccc(F)cc2)c(C)c1 | i
O=C(O)c1ccccc1C1CCN(C(=O)c2ccccc2-n2cncn2)C1 (centres undefined) | i
Cc1ccc2nc(-c3cc(N=Cc4cccc([N+](=O)[O-])c4O)ccc3O)[nH]c2c1 | 36.0%*
Cc1nc2nc(SCC(=O)N3CCC(C)CC3)nn2c(C)c1Cc1ccccc1 | i
Cc1ccc2nsnc2c1NC(=O)COc1ccccc1[N+](=O)[O-] | 32.0%*
CC(C)(C)Sc1ccc(SC#N)s1 | i
CSc1nc2nc3c(cc2c(=O)n1-c1ccccc1C)COC(C)(C)C3 | i
Cc1ccccc1Nc1c(-c2cc(Br)ccc2O)nc2cnccn12 | i
COc1ccc2cc3cc(C(=O)Nc4ccc(OC)c(OC)c4)oc3nc2c1 | i
Cc1ccc(C(=O)N[C@H]2CO[C@H]3[C@@H]2OC[C@@H]3n2nnnc2Oc2cccc(N(C)C)c2)cc1 | 81.0%*
COc1ccc2nc(SC(=O)c3ccccc3)nc(C)c2c1 | 43.0%*
COC(=O)C(C)n1cnc2c(cnn2-c2ccccc2)c1=O (centres undefined) | i
SMILES | ST2 IL33 inh
O=S1(=O)c2ccccc2NC(c2ccc(Cl)cc2Cl)N1Cc1ccccc1 (centres undefined) | i
Cc1ccc2c(-c3ccc(CN(C)C)cn3)cccc2n1 | i
CC1CCN(S(=O)(=O)c2ccc(F)cc2)CC1 | i
CC(=O)c1ccc2c(c1)c1cc(C(C)=O)ccc1n2CCC(C)C | i
COc1ncc(C(=O)NC(C)C23CC4C[C@H](CC(O)(C4)C2)C3)cn1 (some centres undefined) | i
Cc1nnc(C)c2c(C)n(C(C)c3ccccc3)c(C)c12 (centres undefined) | 47.0%*
O=C(CSc1nnc(Cc2cc(=O)[nH]c(=O)[nH]2)n1-c1ccccc1)Nc1ccc(Cl)cc1 | i
Cc1cc(NC(=O)c2cnc3sccn3c2=O)no1 | i
O=C(NCc1ccccc1)C(=O)NC1CC1 | i
O=C(O)c1ccc2c(c1)N(Cc1ccccc1)C(=O)CS2 | i
CCOC(=O)CSC1=C(C#N)C(c2ccccc2Cl)C(C(C)=O)=C(C)N1 (centres undefined) | i
COc1cccc(C2C(N3C(=O)c4ccccc4C3=O)C(=O)N2c2ccc(C)c(F)c2)c1 (centres undefined) | i
COc1cc(/C=C2\C(=O)NC(=O)N(c3cccc(C)c3)C2=O)cc(Cl)c1O | i
COc1ccc(C(=O)CCC(=O)N2CCCC(Nc3cccc(F)c3)C2)cc1 (centres undefined) | i
CCOC(=O)C1(Cc2cccc(Cl)c2)CCCN(C(=O)C2=C(C)OCCO2)C1 (centres undefined) | i
CCSc1nc(CC(=O)NCc2ccc(CC)cn2)cs1 | i
O=C(c1cccc(Cn2cccn2)c1)N1CC(c2ccncc2)C1 | i
O=C(C1CCN(Cc2nc(Cc3cccc(C(F)(F)F)c3)no2)CC1)N1CCCC1 | i
COc1ccc(CNS(=O)(=O)c2ccc3c(c2)CCN3C(=O)C2CC2)cc1 | i
COCc1nc(N2CCOc3ccc(Cl)cc3C2)c2cnn(C)c2n1 | i
CCOC(=O)C1C(=O)C=C(c2ccco2)CC1c1cccs1 (centres undefined) | i
COc1ccc(NCc2ccc([N+](=O)[O-])s2)cc1OC | 45.0%*
O=C(N1CCCCC1)[n+]1ccc(N2CCOCC2)cc1 | i
O=C(Nc1ccccc1I)c1cc([N+](=O)[O-])ccc1Cl | i
O=[N+]([O-])c1ccc(NC(c2ccccn2)c2ccc3cccnc3c2O)cc1 (centres undefined) | 31.0%*
SMILES | ST2 IL33 inh
COc1cc([N+](=O)[O-])ccc1NC(=O)C(c1ccccc1)c1ccccc1 | i
CCN1CCN(C(c2ccc(Cl)cc2)c2sc3nc(C)nn3c2O)CC1 (centres undefined) | i
CCOc1ccc(N=c2scc(-c3ccc(F)cc3)n2CCCO)cc1 | 40.0%*
Cc1ccc(C(=O)N2CCc3c(c(C(=O)N4CCNC(=O)C4)nn3CCCc3ccccc3)C2)s1 | 30.0%*
Cc1cc(NC(=O)c2cccc(F)c2)nc2c1c(=O)oc1ccccc12 | i
O=C(COc1ccc(Cl)cc1Cl)Nc1nccs1 | i
Cc1cccc(NS(=O)(=O)c2ccc3[nH]c(=O)[nH]c3c2)c1 | i
CCOc1ccc2nc(N3CCCC3C(=O)NCc3ccccc3-n3cncn3)nc(C)c2c1 (centres undefined) | i
COC(=O)c1c(NC(=O)C(C)(C)C)sc2c1CCC(C)C2 (centres undefined) | i
Cc1ncc2c(c1CNC(=O)/C=C/c1cccs1)CCN(C(=O)COc1ccccc1)C2 | i
N#Cc1nc(COc2ccccc2Cl)oc1N1CCN(Cc2ccccc2)CC1 | 58.0%*
CC(=O)Nc1ccc(NC(=O)c2ccc(C)c(Br)c2)cc1 | i
COCc1ccc(C(=O)NCc2ccc3c(c2)n(C)c(=O)n3C)o1 | i
CCOC(=O)C1Nc2c(ccc(C(=O)O)c2C)C2C=CCC12 (centres undefined) | i
Cc1cc(N2N=C(c3ccccc3)CC2=O)nc(-c2ccccc2O)n1 | 31.0%*
COc1cccc(-n2cc(-c3cc4ccccc4oc3=O)[nH]c2=O)c1 | i
O=C(Cn1cnc2c(cnn2-c2ccccc2)c1=O)Nc1ccc(Cl)cc1 | i
CSc1nc2c(sc3ccccc32)c(=O)n1Cc1ccco1 | i
Cc1ccc2nc(-c3cc(N=Cc4cccc([N+](=O)[O-])c4)ccc3O)[nH]c2c1 | 43.0%*
Cc1cccc(OCCCN2CCCC2)c1 | i
O=C(NC1CC(=O)N(CCCc2ccccc2)C1)c1ccsc1 (centres undefined) | i
Nc1nonc1-c1noc(COc2ccc(Br)cc2)n1 | i
COc1ccc2cc3cc(C(=O)N(C)c4ccc(Br)cc4)oc3nc2c1 | i
CCc1[nH]c2ccc(CNC(=O)c3ccn[nH]3)cc2c1C | i
COc1cc(NC(=O)c2ccccc2OC)cc(OC)c1 | i
Nc1ccc2[nH]c3ccccc3c2c1 | 66.0%*
CCN(CC)S(=O)(=O)c1ccc(C(=O)Nc2nc(-c3cc(C)ccc3C)cs2)cc1 | i
CCN(CC)c1cc(C)c2cc(NC(=O)c3cc(=O)c4ccccc4o3)ccc2n1 | i
O=C(O)c1cccc(NS(=O)(=O)c2ccccc2)c1 | i
Cc1cccc(OCC(=O)Nc2ccc(C)c(OCc3cc(=O)n4cccc(C)c4n3)c2)c1 | i
